Compound activity from PubChem BioAssay.
The list is not random: actives were taken first. Their share in the collection is about 2.6%.
Mcl1-Bid inh: Mcl-1/Bid interaction inhibition; inhibition, % at 21.7 µM; hit rate 0.97% among 220,000; Q07820; AID 1021; TR-FRET Mcl-1/Bid-Dy647 peptide binding, 1536-well;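 active = compounds that cut the binding signal by more than half at the single screening dose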;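 note: His-tagged Mcl-1 with europium anti-His antibody binding Bid BH3 peptide; 0% = Mcl-1 plus peptide wells and 100% = peptide-only wells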
Bim-Mcl-1: disrupts Bim peptide binding to human Mcl-1; inhibition, % at 10 µM; Bead-based flow cytometry, Bim peptide-Mcl-1 binding; AID 1009; Q07820; hit rate 0.1% among 190,000; in the data active = inhibition above about 40%;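 note: 0% = no compound tracer wells and 100% = peptide blocker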
Mcl1 Noxa PPI: Mcl-1/Noxa interaction inhibition. Q07820. inhibition, % at 21.7 µM. AID 1022. TR-FRET Mcl-1/Noxa peptide binding, 2 h. hit rate 1.5% among 220,000;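 active = compounds that cut the protein-peptide binding signal by more than 50% relative to plate controls in a single-dose test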;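 note: His-tagged Mcl-1 with rhodamine Noxa BH3 peptide and terbium anti-His antibody; 0% = Mcl-1 plus Noxa peptide wells and 100% = peptide-only wells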
eIF4E 4G PPI: blocks eIF4E binding to eIF4G | TR-FRET eIF4E-eIF4GI(517-606) binding, 2 h | inhibition, % at 21.7 µM | hit rate 0.37% among 220,000;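 active = inhibition above about 30%, limit read from the data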;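 note: 0% = full FRET control wells and 100% = background wells lacking eIF4GI fragment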
14-3-3 Bad PPI: disrupts binding of bovine 14-3-3 zeta to phospho-Bad peptide. P63103. TR-FRET 14-3-3zeta/Dy647-pBad peptide displacement, 1 h. inhibition, % at 21.7 µM. hit rate 0.71% among 220,000. AID 781;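 active = inhibition above about 70%, limit read from the data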;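 note: 0% = full 14-3-3 plus peptide FRET controls and 100% = background without 14-3-3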
Target sequence (P63103 whole entry, looked up): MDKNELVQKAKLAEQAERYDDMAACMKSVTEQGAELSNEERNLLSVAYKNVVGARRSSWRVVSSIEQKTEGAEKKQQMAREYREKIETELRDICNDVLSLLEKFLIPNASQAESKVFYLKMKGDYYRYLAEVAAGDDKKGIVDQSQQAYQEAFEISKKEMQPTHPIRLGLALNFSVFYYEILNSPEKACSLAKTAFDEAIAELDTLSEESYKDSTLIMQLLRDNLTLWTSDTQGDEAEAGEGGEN
MCL1-BIM inh: MCL1-BIM-BH3 interaction inhibition (human); hit rate 0.68% among 320,000; GST-MCL1 / FITC-Bim-BH3 fluorescence polarization; inhibition, % at 10.9 µM; Q07820; AID 2057;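 active = inhibition above the mean inhibition of all tested compounds plus 3 SD, set per campaign, cut at about 40% in these data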;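 note: 0% = DMSO wells and 100% = unlabeled Bim-BH3 peptide control; higher means more loss of mP so more displacement of Bim peptide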
Bcl-xL conf: counter-screen for MCL1 inhibitors: confirmation of human Bcl-xL inhibitors | GST-Bcl-xL / FITC-Bim BH3 peptide FP binding | shares compounds with MCL1-BIM inh | hit rate 54% among 1,700 | inhibition, % at 10.9 µM | AID 2166;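 active = inhibition above a cutoff equal to the mean inhibition of all tested compounds plus 3 SD, cut at about 30% in these data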;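 note: 0% = DMSO wells and 100% = unlabeled Bim BH3 control peptide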
Target sequence (Q07817 whole entry, looked up): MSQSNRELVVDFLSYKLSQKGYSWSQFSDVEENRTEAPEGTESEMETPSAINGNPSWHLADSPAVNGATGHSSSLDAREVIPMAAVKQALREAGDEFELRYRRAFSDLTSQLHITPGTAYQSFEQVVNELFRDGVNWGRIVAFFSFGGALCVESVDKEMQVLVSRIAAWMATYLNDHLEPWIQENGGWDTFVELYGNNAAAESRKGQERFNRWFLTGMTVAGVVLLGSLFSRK
MCL1 inh confirm: confirmation of human MCL1 and BIM-BH3 interaction inhibitors; shares compounds with MCL1-BIM inh; GST-MCL1 / FITC-Bim-BH3 fluorescence polarization; inhibition, % at 10.9 µM; hit rate 61% among 1,700; AID 2168;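 active = inhibition above the average of all tested compounds plus 3 SD, cut at about 40% in these data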;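 note: 0% = DMSO wells and 100% = unlabeled Bim-BH3 control peptide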
Active calls of the source: *; · = not tested or not shown; + = active, no number; [ ] = dose if it differs, or a comment.

SMILES	Mcl1-Bid inh	Bim-Mcl-1	Mcl1 Noxa PPI	eIF4E 4G PPI	14-3-3 Bad PPI	MCL1-BIM inh	Bcl-xL conf	MCL1 inh confirm
O=c1[nH]c2c(s1)C=Nc1ccccc1N2	-10	0	25	-6	-4	+	118*	152*
Nc1ccc(O)c2c1C(=O)c1ccccc1C2=O	-104	4	103*	31*[fluorescence artefact?]	55	158*	120*	177*
O=C(NCc1ccccn1)c1cccc(S(=O)(=O)NCc2ccccc2)c1	·	·	·	·	·	6	·	·
CC1CCN(c2nc3ccccn3c(=O)c2C=O)CC1	-49	-3	-6	2	0	2	·	·
CCOC(=O)c1c(=O)n(O)c2ccc(OC)cc2[n+]1[O-]	36	-4	11	-1	36	188*	45*	60*
CCOC(=O)Cc1csc(NC(=O)CCCCCN2C(=O)c3ccccc3C2=O)n1	1	-2	-22	5	14	5	·	·
CC(=O)Nc1ccc(NC(=S)NC(=O)/C=C/c2ccc(Cl)cc2)cc1	7	-1	-8	3	7	3	·	·
O=Cc1c(Cl)nc2ccccn2c1=O	28	·	-21	13	27	59*	10	11
N#CC1=C(N)Oc2cc(N)ccc2C1c1ccc(F)cc1F (configuration not stated)	·	·	·	·	·	54*	23	23
O=Cc1sc(N2CCOCC2)nc1-c1ccccc1	-19	1	23	-2	-4	-5	·	·
CCCOP(=O)(c1ccc(N(C)C)cc1)C(Nc1ccccc1)c1ccc(C)cc1 (configuration not stated)	-10	·	-4	3	-3	44*	-6	-9
CCc1noc(C)c1C(=O)N(Cc1ccccc1)c1c(N)n(CCOC)c(=O)[nH]c1=O	·	·	·	·	·	-4	·	·
CCN(CC)C(=O)COc1ccc2c(-c3ccccc3)cc(=O)oc2c1	·	·	·	·	·	+	2	-3
Cc1n[nH]c(C)c1N1C(=O)c2cccc3c(N4CCCCCC4)ccc(c23)C1=O	-81	2	-76	2	-14	+	184*	+
C=CCOc1ccccc1CN(C(=O)CCl)c1ccc2c(c1)OCO2	·	·	·	·	·	5	·	·
COc1ccc(/C=C(\C#N)C(=O)Nc2cccnc2)cc1	-2	1	15	0	-2	10	·	·
O=C1c2cccc(O)c2C(=O)c2c(O)cc(CO)cc21	·	·	·	·	·	100*	81*	100*
O=[N+]([O-])c1ccc(-[n+]2nc(-c3ccccc3)nn2-c2ccccc2)cc1	·	·	·	·	·	9	·	·
COc1cc(C2C(C#N)=C(N)Oc3cc(C)oc(=O)c32)cc(OC)c1OC (configuration not stated)	6	·	-5	-1	4	-3	·	·
CCOC(=O)c1[nH]cnc1C(=O)Nc1ccc(F)cc1	-21	-2	16	0	-5	7	·	·
COc1ccc(NC(=O)CSc2nnc(CCC(=O)Nc3ccc(C)c(Cl)c3)n2C)cc1	-38	0	-13	-23	31	4	·	·
Nc1cccc2c(=O)c3ccccc3[nH]c12	·	·	·	·	·	41*	37*	25
O=C(O[C@@H]1OC2COC(=O)c3cc(O)c(O)c(O)c3-c3c(cc(O)c(O)c3O)C(=O)O[C@@H]([C@H]1O)[C@@H]2O)c1cc(O)c(O)c(O)c1	-29	11	113*	22	53	91*	74*	87*
Cc1cc(C)n2nc3nc4c(cc3c2n1)CCCC4	15	-2	35	1	1	106*	22	18
Cc1nc(CSc2n[nH]c(=O)n2-c2ccccc2)cs1	-2	·	1	0	-5	9	·	·
SMILES	Mcl1-Bid inh	Bim-Mcl-1	Mcl1 Noxa PPI	eIF4E 4G PPI	14-3-3 Bad PPI	MCL1-BIM inh	Bcl-xL conf	MCL1 inh confirm
O=C(Nc1cc(S(=O)(=O)N2CCOCC2)ccc1N1CCCC1)c1ccc2c(c1)S(=O)(=O)c1ccccc1C2=O	-6	-5	16	4	15	0	·	·
O=C1NC(=O)/C(=C\c2ccc(O)cc2O)S1	-41	2	95*	29	87*	50*	94*	133*
O=C(Nc1nnc(C2CC2)s1)c1ccc(Cl)nc1	·	·	·	·	·	178*	-1	0
N#CC1=C(N)Oc2cc(N)ccc2C1c1ccc(F)cc1 (configuration not stated)	-17	-4	0	-8	-7	5	·	·
O=C(OCCN1CCOCC1)C(c1ccccc1)c1ccccc1	2	-8	9	0	20	-4	·	·
COc1ccc(N(CC(=O)NC2CCCC2)C(=O)c2ccc(C)s2)cc1OC	·	·	·	·	·	-1	·	·
COc1ccc(C2C=C(c3ccc(Br)cc3)Nc3nc(N4C(=O)CCC4=O)nn32)cc1 (configuration not stated)	-72	-4	0	9	-11	135*	84*	100*
CCN1CC=C2C(C#N)=C(N)C(C#N)(C#N)[C@H](c3cccc(OC)c3OC)[C@H]2C1	·	2	·	·	·	151*	52*	65*
Cc1ccc(C=C2C(Cl)=C(Cl)C(Cl)=C2Cl)cc1	-1	·	53*	9	-5	69*	23	30
Cc1ccccc1CN(C)Cc1cc(=O)oc2c(C)c(C)ccc12	·	·	·	·	·	64*	12	7
CN(C(=O)c1coc(=O)c2ccccc12)c1ccc(Br)cc1	-29	-1	-5	-1	-1	0	·	·
COc1ccc(S(=O)(=O)Nc2ccccc2)cc1	·	·	·	·	·	2	·	·
Oc1ccc(O)c(/C(=N/Nc2ccccc2)c2ccccc2)c1	·	·	·	·	·	49*	17	13
COc1ccc(-n2cccc2/C=C2\C(=N)N3N=C(c4ccco4)SC3=NC2=O)cc1	81*	2	87*	46*	82*	66*	28	81*
COC(=O)c1c(C)c2c(C)cc3ccccn3c-2c1C(=O)OC	-57	0	23	-15	1	51*	60*	74*
CC(=O)Nc1ccc(N/C=C2/CCCC2=O)cc1	-62	·	3	-1	-4	80*	1	-2
Cc1ccc(-n2c(-c3ccco3)n[nH]c2=S)cc1	-48	-1	2	-1	-2	-24	·	·
CN1CC=C2C(C#N)=C(N)C(C#N)(C#N)C(c3ccsc3)C2C1 (configuration not stated)	-20	-1	12	7	-3	117*	23	27
COC(=O)c1ccc(-c2nc(O)c(C)s2)cc1	-30	-3	20	-2	-20	19	·	·
COc1ccc(OCC(=O)NC2CC(C)(C)NC(C)(C)C2)cc1	-29	-1	11	-16	-7	5	·	·
COC(=O)C1=COC(C)C2CN3CCc4c([nH]c5ccccc45)C3CC12 (configuration not stated)	-30	25	9	0	-2	91*	62*	80*
Cc1cc2nccc(-c3ccc(OCCCF)cc3)n2n1	·	·	·	·	·	-1	·	·
COc1cc2[nH]c(=S)nc(NC3CCCCCC3)c2cc1OC	-21	13	7	-4	-4	23	·	·
CS/C(Nc1cc(Cl)ccc1Cl)=C(/C#N)C(=O)c1ccco1	7	·	45	6	13	54*	13	25
